Laboratory results published in PubChem BioAssay (Tox21).
Records with an inconclusive call do not appear. The source made the active and inactive calls. Calls come from the whole dose curve; as a rule, active = well fitted curve in the direction sought with a large enough effect in the repeat runs; inconclusive = weak or mixed curves; inactive = no such curve, though single readings can be large; an effect the other way counts as inactive or inconclusive.

Legend:
[1] = qHTS RealTime-Glo MT Cell Viability Assay in HEK293 cells - 16 hour (AID 1224872); note: top concentration of the series differs between compounds; nearly all actives have a fitted effect of over 50% in size
In short: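 Tox21 10K qHTS, HEK293, 600 cells/well, RealTime-Glo reagent co-dispensed with cells; 5 h preincubation, compound by pintool, 37 C, luminescence at 0–40 h.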

[2] = qHTS RealTime-Glo MT Cell Viability Assay in HepG2 cells - 8 hour (AID 1224873); note: nearly all actives have a fitted effect of over 55% in size
In short: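 Real-time viability: cells seeded at 600 per well together with NanoLuc and cell-permeant prosubstrate, compounds added after 5 h incubation. Luminescence tracked at 0, 8, 16, 24, 32 and 40 h of exposure.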

[3] = qHTS RealTime-Glo MT Cell Viability Assay in HEK293 cells - 40 hour (AID 1224874); details: RealTime-Glo luminescence; max response: stronger effect = lower value; note: nearly all actives have a fitted effect of over 50% in size
In short: (§1)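 Cells were seeded together with NanoLuc luciferase and a prosubstrate that viable cells reduce to a luciferase substrate. After a 5 h incubation at 37 C/5% CO2, compounds were added and luminescence was measured repeatedly during 40 h of treatment.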

[4] = A CellTox Green Cytotoxicity Assay to monitor cytotoxicity in HEK293 cells - 24 hour (AID 1224875); note: series mostly up to about 77 µM; nearly all actives have a fitted effect of over 45% in size
In short: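 Nonlytic real-time cytotoxicity: HEK293 + CellTox Green reagent plated, 5 h preincubation, pintool compound addition (23 nL in DMSO), 37 C for 40 h, fluorescence measured at successive time points.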

[5] = A CellTox Green Cytotoxicity Assay to monitor cytotoxicity in HepG2 cells - 16 hour (AID 1224876); note: nearly all actives have a fitted effect of over 45% in size
In short: (§2)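 Read-out is fluorescence of a cyanine dye excluded from live cells that stains DNA of dead HepG2 cells, with signal proportional to cytotoxicity. Plates were read at 0, 8, 16, 24, 32 and 40 h after compound addition.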

[6] = qHTS RealTime-Glo MT Cell Viability Assay in HepG2 cells - 32 hour (AID 1224877); note: nearly all actives have a fitted effect of over 55% in size
In short: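 Cells + NanoLuc/prosubstrate dispensed (600 cells/well) → 5 h at 37 C/5% CO2 → compounds in DMSO transferred → 40 h incubation at 37 C, luminescence read at 0, 8, 16, 24, 32, 40 h.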

[7] = A CellTox Green Cytotoxicity Assay to monitor cytotoxicity in HepG2 cells - 24 hour (AID 1224878); note: nearly all actives have a fitted effect of over 45% in size
In short: as §2

[8] = A CellTox Green Cytotoxicity Assay to monitor cytotoxicity in HepG2 cells - 40 hour (AID 1224879); note: nearly all actives have a fitted effect of over 40% in size
In short: as §2

[9] = qHTS RealTime-Glo MT Cell Viability Assay in HEK293 cells - 0 hour (AID 1224880); note: top concentration of the series differs between compounds; nearly all actives have a fitted effect of over 45% in size
In short: as §1
% is set by controls: 0 for no effect and ±100 for the full control effect.

CC(=O)c1cnccn1
inactive: Potency [1] | outcome [2] | max response [3] 3.82% | outcome [4] | outcome [5] | Potency [6] | outcome [7] | Potency [8] | Potency [9]

CCC(C(=O)NC(=O)NC(C)=O)c1ccccc1 (stereo not drawn)
inactive: Potency [1] | outcome [2] | max response [3] -7.54% | outcome [4] | outcome [5] | Potency [6] | outcome [7] | Potency [8] | Potency [9]

N[C@H](C(=O)O)[C@@H](O)c1ccc(O)c(O)c1
inactive: Potency [1] | outcome [2] | max response [3] 0.604% | outcome [4] | outcome [5] | Potency [6] | outcome [7] | Potency [9]

CC(C)c1ccc2ncccc2c1
inactive: Potency [1] | outcome [2] | max response [3] -0.522% | outcome [4] | outcome [5] | Potency [6] | outcome [7] | Potency [8] | Potency [9]

C[C@@H]1C[C@H]2[C@@H]3C[C@H](F)C4=CC(=O)C(Cl)=C[C@]4(C)[C@@]3(F)[C@@H](O)C[C@]2(C)[C@@]1(O)C(=O)CO
inactive: Potency [1] | outcome [2] | max response [3] -27.2% | outcome [4] | outcome [5] | Potency [6] | Potency [8] | Potency [9]

Cc1ccc(-c2ccccc2C#N)cc1
inactive: Potency [1] | outcome [2] | max response [3] 1.26% | outcome [4] | outcome [5] | Potency [6] | outcome [7] | Potency [9]

CCOC(=O)c1cnc2c(cnn2CC)c1NN=C(C)C
inactive: Potency [1] | outcome [2] | max response [3] -11.3% | outcome [5] | Potency [6] | outcome [7] | Potency [9]

O=C(O)CCCC[P+](c1ccccc1)(c1ccccc1)c1ccccc1
inactive: Potency [1] | outcome [2] | max response [3] -10.4% | outcome [4] | Potency [6] | Potency [9]

CCCc1nn(C)c2c(=O)[nH]c(-c3cc(S(=O)(=O)N4CCN(C)CC4)ccc3OCC)nc12
inactive: outcome [2] | outcome [4] | outcome [5] | Potency [6] | outcome [7] | Potency [9]

CC(=O)OCC(=O)[C@@]1(O)[C@H](C)C[C@H]2[C@@H]3CCC4=CC(=O)C=C[C@]4(C)[C@@]3(F)[C@@H](O)C[C@@]21C
inactive: Potency [1] | outcome [2] | max response [3] 5.93% | outcome [4] | outcome [5] | Potency [6] | outcome [7] | Potency [8] | Potency [9]

O=C(c1ccccc1O)c1ccccc1O
inactive: outcome [2] | outcome [4] | outcome [5] | Potency [6] | outcome [7] | Potency [8] | Potency [9]

NS(=O)(=O)Cc1noc2ccccc12
inactive: Potency [1] | outcome [2] | max response [3] 1.21% | outcome [4] | outcome [5] | Potency [6] | outcome [7] | Potency [9]

CC(C)(C#N)Nc1nc(Cl)nc(NC2CC2)n1
inactive: Potency [1] | outcome [2] | max response [3] 1.79% | outcome [4] | outcome [5] | Potency [6] | outcome [7] | Potency [8] | Potency [9]

CC(=O)NC(=O)c1ccccc1O
inactive: Potency [1] | outcome [2] | max response [3] 7.94% | outcome [4] | outcome [5] | Potency [6] | outcome [7] | Potency [8] | Potency [9]

CO[C@@]1(NC(=O)C(C(=O)O)c2ccc(O)cc2)C(=O)N2C(C(=O)O)=C(CSc3nnnn3C)CO[C@@H]21 (stereo partly drawn)
inactive: Potency [1] | outcome [2] | max response [3] 11.1% | outcome [4] | outcome [5] | Potency [6] | Potency [9]

Cc1nc2ccc(CN(C)c3ccc(C(=O)N[C@@H](CCC(=O)O)C(=O)O)s3)cc2c(=O)[nH]1
inactive: Potency [1] | outcome [2] | outcome [4] | outcome [5] | Potency [6] | outcome [7] | Potency [8] | Potency [9]

O=C1c2ccccc2C(=O)c2cc(O)ccc21
inactive: outcome [2] | outcome [4] | outcome [5] | Potency [6] | outcome [7] | Potency [8] | Potency [9]

NC(=O)NC1N=C([O][Al])NC1=O (stereo not drawn)
inactive: Potency [1] | outcome [2] | max response [3] 1.53% | outcome [4] | outcome [5] | Potency [6] | outcome [7] | Potency [9]

O=C(CO)[C@@H](O)[C@H](O)[C@@H](O)CO
inactive: Potency [1] | outcome [2] | max response [3] 5.66% | outcome [4] | Potency [6] | Potency [9]
